# Among all 2,300 compounds or so, about 1,200 (52%) were called active. Another 34% or so got no clear call; they are omitted. The set was probably picked from earlier hits. The list shows a part of the results. Unmarked numbers belong to inactive results. The call rests on the fitted dose curve; in most records, active means well fitted inhibition curve with a large enough effect; inconclusive means small, poorly fitted or top-dose-only effect, or effect the other way; inactive means no such curve, though single readings can be large or run the other way.
# Experiment: Confirmation screen for delayed death inhibitors of the malarial parasite plastid, 48 hour incubation; further: nearly all actives have a fitted effect of over 65% in size
# Settings: P. falciparum-infected erythrocytes, luciferase growth; series mostly up to 28.7 µM; activity change, negative = inhibition: at the top concentration
# How it was run: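 Single-generation (48 h, 37 C) exposure of integrated firefly luciferase-reporter P. falciparum in red cells, 0.1% parasitemia at 2% hematocrit, Albumax-supplemented RPMI. Falling luciferase signal marks parasite growth inhibition.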
# On the % scale 0 is the no-effect control and ±100 the full control effect; potency means the concentration at half of the fitted maximal effect.
Compound,"activity change, negative = inhibition [%]",Potency
Cc1ccc(C)c(C(=O)CN2C3=NCCCN3c3ccccc32)c1,–,12.6 µM (active)
C(=N\N(c1ccccc1)c1ccccc1)/c1ccccn1,-14.6,–
Cc1ccc2c(c1)N(CCC(=O)NCc1ccco1)C(=O)CO2,-8.96,–
COc1ccc(-c2cn(-c3ccccc3)c3[n+]2CCS3)cc1,–,3.16 µM (active)
O=C(CCC1CCCCC1)NCCN1C2=NC[C@H](Cc3ccccc3)N2C[C@H]1Cc1ccc(O)cc1,–,11.2 µM (active)
CC(Oc1cccc(Cl)c1)C(=O)Nc1cc(S(=O)(=O)N2CCOCC2)ccc1N1CCCCC1 (centres undefined),–,5.01 µM (active)
O=C(c1ccc(OC2CCN(Cc3ccccc3OC(F)F)CC2)cc1)N1CCCC1,–,2.24 µM (active)
COc1ccc(OC)c(NC(=O)c2ccccc2N(C)S(=O)(=O)c2ccc(C)cc2)c1,–,14.1 µM (active)
Cc1cc(C(=O)N2CCCC(N3CCN(c4cccc(C(F)(F)F)c4)CC3)C2)c(C)o1 (centres undefined),–,12.6 µM (active)
CCN(CC)C(=O)N1c2ccccc2C=Cc2ccccc21,–,15.8 µM (active)
COc1cccc(NC(=O)CSc2nc3ccccc3nc2N2CCCC2)c1,–,14.1 µM (active)
Cc1c(Cl)cccc1NC(CC(=O)c1ccccc1)C(=O)O (centres undefined),-3.76,–
Cc1cccc(C)c1NC(=O)CCCn1nc(C)c2c(C)n(-c3ccccc3)nc2c1=O,–,12.6 µM (active)
O=[N+]([O-])c1ccc(Sc2cccc3cccnc23)c([N+](=O)[O-])c1,–,4.47 µM (active)
O=C(CN1CCCCC1)N/N=C/c1ccc(Cl)cc1,4.48,–
CCOC(=O)c1cc(-c2ccc(C)cc2)n(CCC(=O)NCCN(C)C)c1C,–,11.2 µM (active)
CCOC(=O)C(=Cc1ccc(-n2cncn2)cc1)C(=O)OCC,–,15.8 µM (active)
CCCSc1ccc(-c2nn(-c3ccccc3)cc2/C=C(/C#N)C(=O)NCCCOC)cc1,–,5.62 µM (active)
COc1ccc(NC(=O)c2cccc(NC(=O)c3ccccc3)c2)c(OC)c1,–,11.2 µM (active)
Cc1ccc(-c2nnc(SCC(=O)N/N=C/c3cccs3)n2-c2ccc(C)cc2)cc1,–,11.2 µM (active)

Compound,"activity change, negative = inhibition [%]",Potency
C(=C\c1nc(N2CCCCCC2)c2ccccc2n1)/c1ccccc1,–,6.31 µM (active)
Cc1ccc(Cn2c(C)nc3c(c2=O)c2nc4ccccc4nc2n3Cc2ccco2)cc1,–,7.08 µM (active)
O=C(/C=C/c1ccccc1Cl)c1ccccc(=O)c1O,–,10 µM (active)
Cc1sc(NC(=O)c2c(F)cccc2F)nc1-c1ccccc1,-7.17,–
COc1cc(/C=C/C(=O)c2ccc(NS(=O)(=O)c3ccc(C)cc3)cc2)ccc1OC(F)F,–,12.6 µM (active)
CCCCOc1ccc(N2C(N)=NC(N)=NC23CCCCC3)cc1,–,2 µM (active)
CCN(CC)CCNC(=O)C1c2cc(OC)c(OC)cc2C(=O)N2CCc3ccccc3C12 (centres undefined),–,7.08 µM (active)
CC1=CC(C)(C)N2C(=O)C3(NCCc4c3[nH]c3ccccc43)c3cc(C)cc1c32 (centres undefined),–,14.1 µM (active)
CC1CCCCC1NC(=O)/C(C#N)=C/C=C/c1ccccc1[N+](=O)[O-] (centres undefined),–,5.01 µM (active)
CCCc1cc(NCCCN2CCOCC2)n2c(nc3ccccc32)c1C#N,–,8.91 µM (active)
Cc1onc(-c2ccccc2Cl)c1C(=O)N1CCC(Cc2ccccc2)CC1,–,15.8 µM (active)
COc1ccc2cc3[n+](cc2c1OC)CCc1cc2c(cc1-3)OCO2,–,1.12 µM (active)
CCc1ccc(OCCNC(=O)c2ccccc2SCc2ccccc2)cc1,–,14.1 µM (active)
COc1ccccc1CNC(=O)c1ccc2c(=O)n3c(nc2c1)CCCCC3,–,11.2 µM (active)
O[C@@H](c1cc(C(F)(F)F)nc2c(C(F)(F)F)cccc12)[C@H]1CCCCN1,–,0.178 µM (active)
COc1ccc(NC(=O)c2ccc(CN3CCN(c4ccccc4)CC3)cc2)cc1OC,–,10 µM (active)
CC(=O)Nc1ccc(NC(=O)c2ccc(C3SCC(=O)N3CCc3ccccc3)cc2)cc1 (centres undefined),–,8.91 µM (active)
Cc1ccc(S(=O)(=O)Nc2cccc3ncccc23)s1,–,5.01 µM (active)
CC(C)(C)c1nc(SCC(=O)Nc2ccc(N3CCOCC3)cc2)c2ccccc2n1,–,11.2 µM (active)
O=C(NCc1cccnc1)/C(=C\c1ccc(-c2cccc(Cl)c2)o1)S(=O)(=O)c1ccccc1,–,12.6 µM (active)

Compound,"activity change, negative = inhibition [%]",Potency
COC(=O)COc1ccc(S(=O)(=O)NCCC2=CCCCC2)cc1Cl,-21.8,–
Cn1c(=O)c2c([nH]c(=O)n2C)n(C)c1=O,-0.358,–
O=C(NC12CC3CC(CC(C3)C1)C2)c1ccc([N+](=O)[O-])o1,–,6.31 µM (active)
O=C(CCN1C(=O)/C(=C/c2ccccc2)SC1=S)NCCc1ccc(O)cc1,-6.1,–
O=Nc1c(-c2c(O)[nH]c3cc(Br)ccc23)[nH]c2ccccc12,–,7.08 µM (active)
CCN(CC)c1ccc(/C=N/NC(=S)NC)c(O)c1,–,10 µM (active)
CC1=NNC(=O)/C1=C\c1cn(-c2ccccc2)nc1-c1cccs1,–,8.91 µM (active)
COc1cccc(-c2ccc3ncnc(NCc4cccs4)c3c2)c1,–,11.2 µM (active)
CCOC(=O)c1c(-c2cccc(C)c2)csc1NC(=O)c1c(-c2ccccc2)noc1C,–,11.2 µM (active)
Cc1ccc2nc(CNC(=O)C3CCC(=O)N(Cc4ccccc4F)C3)cn2c1 (centres undefined),–,12.6 µM (active)
COc1cc(/C=C/C(=O)NC(=O)c2ccccc2O)ccc1OC(C)=O,–,10 µM (active)
CC(=O)c1c(C)[nH]c(C(=O)COC(=O)COc2ccccc2F)c1C,-4.9,–
Cc1ccc(CN2CCC(CNS(=O)(=O)c3ccc(-c4ccc(=O)[nH]n4)s3)CC2)cc1,–,5.01 µM (active)
N#Cc1cccc(NC(=O)Cn2c3[n+](c4ccc(C(F)(F)F)cc42)CCCCC3)c1,–,4.47 µM (active)
Cc1cccc2cc3c(nc12)SC(=NCC1CCCO1)N(Cc1ccco1)C3 (centres undefined),–,1.78 µM (active)
Cc1cc(=O)nc2c3ccccc3n(CC(=O)NCCC3=CCCCC3)n12,–,12.6 µM (active)
Cc1cccc(OCC(=O)NNc2c3ccccc3nc3ccccc23)c1,–,11.2 µM (active)
O=C(CCN1C(=O)c2ccccc2C1=O)C1=NN[C@@H]2C(=O)N(c3ccc(F)cc3)C(=O)[C@H]12,-9.41,–
O=C(O)CCn1c(-c2ccccc2)cc2c1CCCC2=O,-9.21,–
